According to PubChem BioAssay:
Calls of active or inactive are those of the source.

test system: not listed separately; assay: blood-stage malaria parasite viability loss – strain 3D7, DAPI fluorescence, 100 nL, primary screen (AID 1184);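 note: parasites grown inside human red blood cells in medium with human serum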; conditions: P. falciparum 3D7 growth, 3 d, higher = more signal

SMILES	z-score
CCOC(=O)C1=CC[C@@H](c2cc(Cl)ccc2Cl)N(S(=O)(=O)c2ccc(C)cc2)[C@H]1c1ccc(OC)cc1	-1.41
C=C(CCCC)C(=O)CC[C@@H](OC(=O)c1ccccc1-c1ccccc1C(=O)O)c1cccc(OCCO)c1	-2.46
CC(C)(C)OC(=O)CC[C@@]1(C(=O)O)N=C(c2ccc(OCCCO)cc2)O[C@@H]1c1ccccc1CN=[N+]=[N-]	0.664
O=C1C[C@]2(c3ccc([N+](=O)[O-])cc3)C(=O)N(Cc3ccccc3)c3cc(CO)ccc3[C@H]2N1CC12CC3CC(CC(C3)C1)C2	-0.734
O=C(CS)NCCCCCCNC(=O)[C@@H]1C[C@@H]2C(=O)N3CCC[C@H]3C(=O)N2[C@@H]1c1cccc(OCCO)c1	0.0153
CN(C)CCCCNC(=O)[C@H]1C[C@H]2C(=O)N[C@@H](CCCCN(C)C)C(=O)N2[C@H]1c1cccc(OCCO)c1	0.649

target: Homeobox protein Hox-A13 (Mus musculus) (UniProt Q62424); assay: disruptors of Hoxa13 oligonucleotide interaction – biochemical, fluorescence polarization, labeled oligonucleotide, primary screen (AID 1185); conditions: Hoxa13:DNA binding, 15 min, higher = more signal, called active from +8 up or from −8 down
Sequence (Q62424 whole entry, looked up): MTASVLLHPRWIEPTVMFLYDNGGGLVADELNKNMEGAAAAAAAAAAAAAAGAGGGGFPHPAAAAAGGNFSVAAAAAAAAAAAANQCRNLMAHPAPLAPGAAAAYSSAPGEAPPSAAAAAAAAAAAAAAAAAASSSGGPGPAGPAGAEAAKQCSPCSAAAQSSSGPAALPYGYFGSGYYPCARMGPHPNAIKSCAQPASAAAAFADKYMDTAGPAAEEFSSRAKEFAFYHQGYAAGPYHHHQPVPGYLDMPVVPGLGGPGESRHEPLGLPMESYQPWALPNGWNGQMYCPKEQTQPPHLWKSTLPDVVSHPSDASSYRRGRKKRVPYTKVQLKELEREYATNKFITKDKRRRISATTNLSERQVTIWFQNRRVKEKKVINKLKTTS

SMILES	z-score
COCC(=C=CC[C@H](O)c1ccc(OCCO)cc1)C[C@H](O)COCc1ccccc1	-5.25 (inactive)
O=C1NC(=O)C2C1C=CC(C(O)c1cc(C(F)(F)F)cc(C(F)(F)F)c1)N2Nc1ccc(Cl)cc1Cl (stereo unspecified)	-5.48 (inactive)
COC(=O)[C@H](Cc1ccccc1)N1CC(/C=C/C2CC2)=C[C@@H]1[C@@H](O)Cc1ccccc1	-5.53 (inactive)
NC(=O)NCC#Cc1ccc2c(c1)[C@]1(C(=O)N2)[C@H](C(=O)Nc2nc3ccccc3s2)[C@H]2C(=O)O[C@H](c3ccccc3)[C@H](c3ccccc3)N2[C@@H]1c1ccc(O)cc1	0.916 (inactive)
O=C1O[C@@H](c2ccccc2)[C@@H](c2ccccc2)N2[C@@H](c3ccc(O)cc3)[C@]3(C(=O)Nc4ccc(C#CC5=CCCCC5)cc43)[C@@H](C(=O)N3CCN(c4ncccn4)CC3)[C@H]12	0.676 (inactive)
CC(=O)NCCCC[C@@H]1NC(=O)[C@@H]2C[C@H](C(=O)O)[C@H](c3ccc(O)cc3)N2C1=O	-2.19 (inactive)
COc1cc(CO)cc(I)c1O[C@H]1C=C(C(=O)NCCO)C[C@@H](NCc2ccccc2F)[C@@H]1O	-7.62 (inactive)
O=C1NCC(=O)N2[C@@H]1C[C@@H](C(=O)O)[C@H]2c1ccc(O)cc1	-1.91 (inactive)
COC(=O)[C@@]1(Cc2ccc(F)cc2)[C@H]2c3cc(C(=O)N4CCCC4)n(CCF)c3C[C@H]2CN1C(=O)c1ccccc1	-4.62 (inactive)
C[C@]1(C(=O)O)c2ccccc2C(=O)N(Cc2ccccc2)[C@H]1c1ccc(CO)cc1	-1.72 (inactive)
CCOC(=O)C[C@H]1[C@H](OC(=O)c2ccc(-c3ccccc3)cc2)[C@@H](NC(=O)C2CCCCC2)c2cc(OCCCO)ccc2N1C(=O)c1ccccc1	-2.07 (inactive)
O=C1O[C@@H](c2ccccc2)[C@@H](c2ccccc2)N2[C@@H](c3ccccc3OCCO)[C@]3(C(=O)Nc4ccccc43)[C@@H](C(=O)NC[C@H](O)c3ccccc3)[C@H]12	-5.34 (inactive)
C=CC1c2cc(O)c(OC)cc2CCN1Cc1sc2ccccc2c1Cl (stereo unspecified)	-2.71 (inactive)
CC(C)CN1C(=O)[C@@]2(c3ccc([N+](=O)[O-])cc3)CC(=O)N(CC34CC5CC(CC(C5)C3)C4)[C@@H]2c2ccc(CO)cc21	0.944 (inactive)
COCCOC(=O)N1C(=O)[C@@]2(c3cc(C#Cc4ccc(OC)cc4)ccc31)[C@H](C(=O)N1CCN(c3ncccn3)CC1)[C@H]1C(=O)O[C@H](c3ccccc3)[C@H](c3ccccc3)N1[C@@H]2c1ccccc1OCCO	-0.114 (inactive)
CCOC(=O)C[C@H]1[C@H](OC(=O)Cc2ccc3c(c2)OCO3)[C@@H](NC(=O)Cc2ccc(OC)cc2)c2cc(OCCCO)ccc2N1C(=O)c1ccccc1	-2.51 (inactive)
[N-]=[N+]=Nc1ccccc1C[C@]1(C(=O)NCc2ccccc2)N=C(c2ccc(OCCCO)cc2)O[C@H]1c1ccccc1	-0.801 (inactive)
COC(=O)Cn1c(C(=O)N2CCCC2)cc2c1C[C@H]1CN(C(=O)c3ccccc3)[C@@](Cc3ccc(F)cc3)(C(=O)OC)[C@@H]21	-5.15 (inactive)
COc1ccc(NN2C(C(O)c3ccco3)C=CC3C(=O)N(C4CCCCC4)C(=O)C32)cc1 (stereo unspecified)	-3.76 (inactive)
CCCCN1CC=CC23O[C@@H]4C=CCOC(=O)[C@@H]4[C@H]2C(=O)N(C(C)CO)[C@@H]3C1=O (stereo partly specified)	-5.05 (inactive)
